These entries were drawn from the full list.
aSyn UTR act: Activators working through SNCA 5'UTR binding (MLPCN); alpha-synuclein 5'UTR reporter, activators screen; activity score, % (tested at 7.5 µM), hits read low; 300,000 compounds, 7.1% hits; in the data active = activity score below about -60%
Active calls of the source: *.

Results for Cc1cccc(NC(=O)Nc2cccc(C#N)c2)n1 ?
aSyn UTR act: -170*

Results for O=Cc1cc2ccccc2nc1SCc1ccc(Cl)c(Cl)c1 ?
aSyn UTR act: 109

Results for CC(=O)Nc1ncnc2c1c(-c1ccc(Cl)cc1)nn2C(C)(C)C ?
aSyn UTR act: 53

How did COc1ccccc1C1N=C(c2ccccc2C)NO1 (stereo not drawn) do in these assays?
aSyn UTR act: -120*

Results for C=C(C)c1cccc(C(C)(C)NC(=O)Nc2ccc(C)cn2)c1 ?
aSyn UTR act: -91*

How did C=CCn1c(O)c(N=NC(=S)Nc2ccccc2F)c2ccccc21 do in these assays?
aSyn UTR act: 67

Results for O=C(N/N=C/C(Br)=C\c1ccccc1)c1ccco1 ?
aSyn UTR act: -226*

How did O=C(O)c1ccc(N=NN2CCCCCC2)cc1 do in these assays?
aSyn UTR act: -168*

What do the screens show for `N#C/C(=C\c1cccs1)c1nc2ccccc2[nH]1`?
aSyn UTR act: -256*

How did CCN1CCCC(OC(=O)c2cc(-c3ccc(C)cc3)nc3ccccc23)C1 (stereo not drawn) do in these assays?
aSyn UTR act: -94*

Results for CC(=O)Nc1cccc(NC(=O)C(=O)Nc2ccc3c(c2)N(C(=O)C2CC2)CCC3)c1 ?
aSyn UTR act: -92*

What do the screens show for `CCc1ccc(-c2cn(C3CCCCC3)c(=S)[nH]2)cc1`?
aSyn UTR act: -127*

Results for Cc1sc(NC(=S)NC(=O)C(C)(C)C)c(C(N)=O)c1C ?
aSyn UTR act: -68*

How did Cc1ccc(C(=O)Nc2ccsc2C(=O)O)cc1 do in these assays?
aSyn UTR act: -141*

What do the screens show for `O=C(Nc1nc(-c2nc3ccccc3s2)cs1)C1CC1`?
aSyn UTR act: -96*

Results for Fc1ccc(-c2csc(/C=C/c3ccc4c(c3)OCO4)n2)cc1 ?
aSyn UTR act: -186*

What do the screens show for `O=C(NCCN1CCOCC1)c1noc2c1CCc1ccccc1-2`?
aSyn UTR act: -104*

What do the screens show for `CC(=O)c1cccc(NC(=S)NC(=O)c2ccc(Br)cc2)c1`?
aSyn UTR act: -143*

What do the screens show for `CC(=O)Nc1ccc2cc3ccc(NC(C)=O)cc3nc2c1`?
aSyn UTR act: -73*

What do the screens show for `O=C(N/N=C/c1ccc[nH]1)c1ccc(Cl)cc1`?
aSyn UTR act: -121*

How did O=C(COc1ccccc1)Nc1nnc(C23CC4CC(CC(C4)C2)C3)s1 do in these assays?
aSyn UTR act: -75*

How did COc1ccc(-c2nc(-c3ccc(NC(=O)c4ccc(Br)o4)cc3)no2)cc1OC do in these assays?
aSyn UTR act: -136*

How did C/C(=N\Nc1nnc2c3ccccc3n(C)c2n1)c1ccc(C)o1 do in these assays?
aSyn UTR act: -85*

How did S=C(N/N=C/c1ccc(Br)cc1)N1CCCCC1 do in these assays?
aSyn UTR act: -195*

How did CCOC(=O)c1ccc(-c2ccc3[nH]c4ccccc4c(=O)c3c2)cc1F do in these assays?
aSyn UTR act: -81*

How did O=C(NC1CC1)c1ccc2c(Cl)c3c(nc2c1)CCCC3 do in these assays?
aSyn UTR act: -87*

Results for Cc1cccc(NC(=O)c2cnn(-c3ccccc3)c2C)c1C ?
aSyn UTR act: -129*

How did O=C(Nc1ccc(-c2nc3ncccc3o2)cc1)c1ccco1 do in these assays?
aSyn UTR act: -163*

What do the screens show for `CCCC(=O)Nc1nc2ccc(C(=O)OCC)cc2s1`?
aSyn UTR act: -136*

What do the screens show for `Nc1nonc1-c1noc(CCCN2C(=O)c3ccccc3C2=O)n1`?
aSyn UTR act: -108*

How did CCOC(=O)CNc1c(-c2ccc(OC)cc2)nc2ccc(Cl)cn12 do in these assays?
aSyn UTR act: -127*

How did COc1ccc(-c2cc(C(=O)OCC(=O)NC(C)C)c3ccccc3n2)cc1 do in these assays?
aSyn UTR act: -65*

What do the screens show for `Cc1cc(/C=N/Nc2nc(N)ncc2[N+](=O)[O-])c(C)n1-c1cccc(C(F)(F)F)c1`?
aSyn UTR act: -117*

Results for COC(=O)c1ccc(NC(=O)Nc2ccc3c(c2)OCO3)cc1 ?
aSyn UTR act: -66*

What do the screens show for `CC(C)Oc1cccc(-c2cc(C(=O)N3CCN(c4ncccn4)CC3)c3ccccc3n2)c1`?
aSyn UTR act: -64*

How did CC(C)=CC(=O)Nc1nc2ccc([N+](=O)[O-])cc2s1 do in these assays?
aSyn UTR act: -83*

How did CC(=O)Nc1cccc(NC(=O)c2cc(-c3cccnc3)nc3ccc(Br)cc23)c1 do in these assays?
aSyn UTR act: -62*

Results for CCOc1ccc(-c2cc(CCCC(=O)NCc3ccco3)no2)cc1 ?
aSyn UTR act: 73

What do the screens show for `CC1=C/C(=N\NC(=S)NCCc2ccccc2)CC(C)(C)C1`?
aSyn UTR act: -80*

How did C/C(N)=C(/C#N)C(=O)CSc1nc2cc(Cl)ccc2s1 do in these assays?
aSyn UTR act: -116*

How did C/C(=N\NC(=O)OC(C)(C)C)c1ccccc1Br do in these assays?
aSyn UTR act: -84*

What do the screens show for `CCOc1ccccc1NC(=O)c1nc(S(=O)(=O)Cc2cccc(C)c2)ncc1Cl`?
aSyn UTR act: 88

How did CCN1CCN(Cc2ccc(NC(=O)Nc3ccccc3OC)cc2)CC1 do in these assays?
aSyn UTR act: -141*

What do the screens show for `Cc1cccc2nc(COc3ccc4ccccc4c3Br)cn12`?
aSyn UTR act: -203*

What do the screens show for `O=c1[nH][nH]c(C(F)(F)F)c1C=Nc1ccc(Cl)cc1`?
aSyn UTR act: -71*

Results for CC(C)=CCC/C(C)=C/CC(C)(C)CNCCN1CCNCC1 ?
aSyn UTR act: -64*

Results for O=c1c(-c2ccc([N+](=O)[O-])cc2)coc2c(O)c(O)ccc12 ?
aSyn UTR act: -91*

What do the screens show for `CCOc1ccc(C(=O)Oc2ccc(NC(C)=O)cc2)cc1`?
aSyn UTR act: 80

Results for Cc1sc(NC(=O)CS(=O)(=O)c2ccccc2)c(C#N)c1C ?
aSyn UTR act: -87*

Results for COc1cc(C)ccc1OCc1cc(C(=O)N2CCN(C)C[C@@H]2c2ccccc2)no1 ?
aSyn UTR act: -139*

What do the screens show for `CCC1CCCCN1S(=O)(=O)c1ccc2c(c1)CCN2C(C)=O` (stereo not drawn)?
aSyn UTR act: 57

What do the screens show for `CC(O)CNc1nc2sc3c(c2c(=O)n1Cc1ccco1)CCCCC3` (stereo not drawn)?
aSyn UTR act: -103*

How did CC(C)N1C(=O)CC(Nc2ccc(N3CCOCC3)cc2)C1=O (stereo not drawn) do in these assays?
aSyn UTR act: -145*

How did Cc1ccc(NC(=O)Nc2ccc3c(c2)OCO3)nc1 do in these assays?
aSyn UTR act: -193*

Results for CCOC(=O)c1snc(-c2ccc(F)cc2)c1N ?
aSyn UTR act: -130*

How did CC(=O)c1ccc(N(C(=O)Cn2nnc3ccccc32)C(C(=O)NCc2ccccc2)c2ccccn2)cc1 (stereo not drawn) do in these assays?
aSyn UTR act: -106*

Results for CCS(=O)(=O)Nc1cccc(-c2nc3cccnc3s2)c1C ?
aSyn UTR act: -99*

What do the screens show for `Cc1ccc(-c2cc(C(=O)NCc3cccs3)no2)cc1`?
aSyn UTR act: -122*

Results for Cc1ccccc1NC(=S)Nc1ccc2cn[nH]c2c1 ?
aSyn UTR act: -104*

How did CCCCC(=O)NC(c1ccccc1)c1ccc2cccnc2c1O (stereo not drawn) do in these assays?
aSyn UTR act: 68

Results for CCC1CC(C(=O)Nc2ccccc2)C(=O)O1 (stereo not drawn) ?
aSyn UTR act: -64*

What do the screens show for `O=C(CSc1nc2ccccc2o1)NCc1ccc2c(c1)OCO2`?
aSyn UTR act: -79*

What do the screens show for `N/C(=N\N=C\c1cccc(O)c1)c1nonc1N`?
aSyn UTR act: -106*

What do the screens show for `O=C(NC1CCCC1)c1cc(-c2ccccc2O)on1`?
aSyn UTR act: -77*

What do the screens show for `COc1ccc2c(CC(=O)Nc3nccs3)coc2c1`?
aSyn UTR act: -101*

How did N#Cc1cccc(NC(=O)CSc2ccc3c4c(cccc24)C(=O)c2ccccc2-3)c1 do in these assays?
aSyn UTR act: -154*

What do the screens show for `N=C1C(c2nc3ccccc3[nH]2)=C(O)CN1C1CCCCC1`?
aSyn UTR act: -116*

Screening results from PubChem BioAssay.
